For some assays here: Potency and affinity values are given separately. Active and inactive are the calls of the source. Unless noted, no rule for the calls is given here.
Columns and labels:
[1] = antimalarial activity against Dd2 strain (AID 2302;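 active = growth inhibition above 50% at the single 2 µM test dose, taken to imply half-maximal potency below 2 µM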;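 also: 0% = DMSO untreated growth and 100% = chloroquine plus artemisinin killed control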); details: P. falciparum Dd2 in RBCs, LDH growth readout, 72 h; at 2 µM; stronger effect = higher value
[2] = human hepatoma cell viability loss – ATP luminescence, cytotoxicity control for P. falciparum antimalarial project, primary screen (AID 2303;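 active = inhibition above 50%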;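 also: 0% = DMSO wells and 100% = digitonin-killed cells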); details: HepG2 viability, 24-48 h, at 10 µM, stronger effect = higher value
[3] = molecular target: L-lactate dehydrogenase (Plasmodium falciparum (isolate CDC / Honduras)) (UniProt Q27743); experiment: PfLDH activity inhibition – cell lysate, 3D7 strain, counter-screen for P. falciparum growth inhibition project (AID 2304);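 also: 0% = vehicle and 100% = reference inhibitor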; details: P. falciparum 3D7 crude extract, LDH APAD/NBT absorbance; at 2 µM; stronger effect = higher value
[4] = inhibition of 3D7 malaria parasite growth – strain 3D7 (AID 2306);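 also: 0% = DMSO wells and 100% = chloroquine plus artemisinin control wells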; details: P. falciparum 3D7 erythrocytic growth, LDH absorbance, 72 h; at 2 µM; stronger effect = higher value
[5] = molecular target: Calcium-dependent protein kinase 1 (Plasmodium falciparum (isolate 3D7)) (UniProt P62344); experiment: PfCDPK1 kinase inhibitors, biochemical, TCAMS library (AID 1159585; cut-off not given, nearly all actives have IC50 up to about 0.98 µM;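 also: inhibitors leave more ATP so luminescence rises with inhibition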); details: recombinant PfCDPK1, Kinase-Glo ATP depletion luminescence
[6] = molecular target: Plasmodium falciparum protein kinase 6 (PK6, PF3D7_1337100) (UniProt Q8IDW1); experiment: PfPK6 kinase inhibitors, biochemical, TCAMS library (AID 1159586); details: recombinant PfPK6, Kinase-Glo ATP depletion luminescence
[7] = molecular target: Protein kinase 7 (PK7), Plasmodium falciparum 3D7 (PF3D7_0213400) (UniProt Q7YTF7); experiment: inhibition of Plasmodium PK7 catalytic activity – biochemical, TCAMS antimalarial set, Kinase-Glo luminescence (AID 1159587); details: recombinant PfPK7, Kinase-Glo ATP depletion luminescence
[8] = molecular target: Calcium-dependent protein kinase 4 (Plasmodium falciparum (isolate 3D7)) (UniProt Q8IBS5); experiment: PfCDPK4 kinase inhibitors, biochemical, TCAMS library (AID 1159588; cut-off not given, nearly all actives have IC50 up to about 0.91 µM); details: recombinant PfCDPK4, Kinase-Glo ATP depletion luminescence
Sequence of Calcium-dependent protein kinase 4 (Plasmodium falciparum (isolate 3D7)) (Q8IBS5 whole entry, looked up): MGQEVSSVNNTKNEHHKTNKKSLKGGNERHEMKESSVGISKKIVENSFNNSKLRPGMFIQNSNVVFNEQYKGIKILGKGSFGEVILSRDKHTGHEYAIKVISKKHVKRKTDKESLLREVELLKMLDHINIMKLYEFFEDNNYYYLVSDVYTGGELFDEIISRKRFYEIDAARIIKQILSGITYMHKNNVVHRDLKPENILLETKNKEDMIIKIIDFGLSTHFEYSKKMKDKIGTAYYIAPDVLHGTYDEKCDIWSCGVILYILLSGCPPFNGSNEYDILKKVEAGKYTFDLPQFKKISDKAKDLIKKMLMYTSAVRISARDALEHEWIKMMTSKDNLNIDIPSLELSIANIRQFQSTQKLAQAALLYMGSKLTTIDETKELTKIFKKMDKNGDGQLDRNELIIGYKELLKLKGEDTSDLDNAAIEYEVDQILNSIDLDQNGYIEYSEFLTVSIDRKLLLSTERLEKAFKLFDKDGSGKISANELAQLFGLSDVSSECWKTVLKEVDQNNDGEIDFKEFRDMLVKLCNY

Sequence of L-lactate dehydrogenase (Plasmodium falciparum (isolate CDC / Honduras)) (Q27743 whole entry, looked up): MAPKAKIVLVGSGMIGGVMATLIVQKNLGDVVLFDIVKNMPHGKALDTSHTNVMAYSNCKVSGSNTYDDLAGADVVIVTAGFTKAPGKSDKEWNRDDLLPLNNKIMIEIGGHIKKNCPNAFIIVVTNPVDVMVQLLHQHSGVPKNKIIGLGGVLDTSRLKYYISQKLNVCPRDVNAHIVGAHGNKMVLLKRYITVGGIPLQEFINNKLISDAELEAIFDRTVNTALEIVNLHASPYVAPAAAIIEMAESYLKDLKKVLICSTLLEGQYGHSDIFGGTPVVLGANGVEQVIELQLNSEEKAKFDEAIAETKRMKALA
Sequence of Calcium-dependent protein kinase 1 (Plasmodium falciparum (isolate 3D7)) (P62344 whole entry, looked up): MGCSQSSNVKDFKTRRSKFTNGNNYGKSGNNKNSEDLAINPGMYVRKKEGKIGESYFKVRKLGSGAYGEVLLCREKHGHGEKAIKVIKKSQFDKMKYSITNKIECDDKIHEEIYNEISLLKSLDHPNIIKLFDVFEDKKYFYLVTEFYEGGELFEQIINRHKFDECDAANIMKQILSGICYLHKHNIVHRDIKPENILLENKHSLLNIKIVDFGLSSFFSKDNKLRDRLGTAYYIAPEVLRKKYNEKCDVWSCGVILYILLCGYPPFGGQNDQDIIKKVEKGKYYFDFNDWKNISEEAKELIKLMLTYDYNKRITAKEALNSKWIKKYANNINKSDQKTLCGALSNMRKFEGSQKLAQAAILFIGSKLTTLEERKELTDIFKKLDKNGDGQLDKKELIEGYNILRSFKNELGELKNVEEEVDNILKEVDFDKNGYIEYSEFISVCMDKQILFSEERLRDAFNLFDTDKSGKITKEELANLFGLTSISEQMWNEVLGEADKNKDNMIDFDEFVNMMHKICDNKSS
Sequence of Protein kinase 7 (PK7), Plasmodium falciparum 3D7 (PF3D7_0213400) (Q7YTF7 1-343): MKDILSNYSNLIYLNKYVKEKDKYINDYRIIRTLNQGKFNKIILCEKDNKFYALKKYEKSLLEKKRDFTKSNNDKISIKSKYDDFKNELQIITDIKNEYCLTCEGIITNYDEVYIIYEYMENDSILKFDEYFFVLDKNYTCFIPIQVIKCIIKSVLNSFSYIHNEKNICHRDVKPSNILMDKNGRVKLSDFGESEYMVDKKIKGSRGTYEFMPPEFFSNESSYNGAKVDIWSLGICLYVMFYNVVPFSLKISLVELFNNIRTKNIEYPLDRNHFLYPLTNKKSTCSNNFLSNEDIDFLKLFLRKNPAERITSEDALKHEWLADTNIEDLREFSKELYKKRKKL
Sequence of Plasmodium falciparum protein kinase 6 (PK6, PF3D7_1337100) (Q8IDW1 1-305): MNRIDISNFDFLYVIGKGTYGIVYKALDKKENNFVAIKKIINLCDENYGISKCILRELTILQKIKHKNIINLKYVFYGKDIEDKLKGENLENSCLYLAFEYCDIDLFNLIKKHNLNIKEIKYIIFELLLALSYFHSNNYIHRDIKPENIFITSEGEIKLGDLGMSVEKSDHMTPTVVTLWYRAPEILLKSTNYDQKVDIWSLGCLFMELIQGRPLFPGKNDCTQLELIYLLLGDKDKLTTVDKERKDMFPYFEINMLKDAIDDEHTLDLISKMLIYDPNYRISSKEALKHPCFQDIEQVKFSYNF

COc1ccc(CC(=O)NC(CCN2CCC3(CCc4ccccc43)CC2)c2ccc(Cl)c(Cl)c2)cc1 (stereo not given)
active: growth inhibition [1] 75% | growth inhibition [4] 90%
inactive: inhibition [2] 28% | inhibition [3] -1% | outcome [5] | outcome [6] | outcome [7] | outcome [8]

Cc1cc(NN=Cc2ccccc2F)c2ccccc2n1
active: growth inhibition [1] 81% | growth inhibition [4] 101%
inactive: inhibition [2] 14% | inhibition [3] 1% | outcome [5] | outcome [6] | outcome [7] | outcome [8]

CC(=O)Nc1ccc2[nH]cc(C3CCN(CC4CCC(NC(=O)/C=C/c5ccccc5Cl)CC4)CC3)c2n1 (stereo not given)
active: growth inhibition [1] 79% | growth inhibition [4] 101%
inactive: inhibition [2] 16% | inhibition [3] -1% | outcome [5] | outcome [6] | outcome [7] | outcome [8]

Cc1cccc(C)c1CNc1nc(N2CCOCC2)cc2c(C)c(C)[nH]c12
inactive: inhibition [3] -4% | outcome [5] | outcome [6] | outcome [7] | outcome [8]
active: growth inhibition [1] 64% | inhibition [2] 51% | growth inhibition [4] 92%

Cc1ccc(Cn2cnc3cc(C(=O)Nc4ccc(-c5ccc(CN(C)C)cc5)cc4)ccc3c2=O)o1
inactive: growth inhibition [1] 12% | inhibition [2] 43% | inhibition [3] -1% | outcome [5] | outcome [6] | outcome [7] | outcome [8]
active: growth inhibition [4] 82%

Cc1cc(Nc2ccc(O)cc2)nc2cc(O)ccc12
inactive: growth inhibition [1] 9% | inhibition [2] 0% | inhibition [3] -2% | outcome [5] | outcome [6] | outcome [7] | outcome [8]
active: growth inhibition [4] 100%

NCc1cccc(-c2ccc3ccnc(N)c3c2)c1
active: growth inhibition [1] 96% | growth inhibition [4] 101%
inactive: inhibition [2] 7% | inhibition [3] 0% | outcome [5] | outcome [6] | outcome [7] | outcome [8]

O=C1COC(c2ccccc2)(c2ccccc2)CN1CC1CCN(Cc2ccc(O)cc2Cl)C1 (stereo not given)
inactive: inhibition [3] 2% | outcome [5] | outcome [6] | outcome [7] | outcome [8]
active: growth inhibition [1] 81% | inhibition [2] 53% | growth inhibition [4] 85%

Cn1c(NCc2cc(F)cc3c2OCOC3)nc2cc(Nc3ccnc(Nc4cccc(CS(C)(=O)=O)c4)n3)ccc21
inactive: inhibition [2] -14% | inhibition [3] -1% | outcome [5] | outcome [6] | outcome [7] | outcome [8]
active: growth inhibition [1] 100% | growth inhibition [4] 102%

Cc1cc2ncn(-c3ccnc(N4CCN(CCCN5CCCC5)CC4)n3)c2cc1C
active: growth inhibition [4] 100%
inactive: growth inhibition [1] 49% | inhibition [2] 24% | inhibition [3] -4% | outcome [5] | outcome [6] | outcome [7] | outcome [8]

COC(=O)c1cc(NC(=O)Nc2ccc(Cn3ncc(N4CCCNCC4)c(Cl)c3=O)cc2)cc(C(=O)OC)c1
inactive: inhibition [2] -3% | inhibition [3] 3% | outcome [5] | outcome [6] | outcome [7] | outcome [8]
active: growth inhibition [1] 90% | growth inhibition [4] 96%

O=C1NC(C(=O)Nc2ccccc2)C(c2ccccc2)S1 (stereo not given)
active: growth inhibition [1] 99% | growth inhibition [4] 95%
inactive: inhibition [2] -4% | inhibition [3] -1% | outcome [5] | outcome [6] | outcome [7] | outcome [8]

CCCCOc1c(CCC)cc(Cc2cnc(N)nc2N)cc1CCC
active: growth inhibition [4] 97%
inactive: growth inhibition [1] -2% | inhibition [2] 27% | inhibition [3] 2% | outcome [5] | outcome [6] | outcome [7] | outcome [8]

CC(=O)c1ccc2c(c1)[C@H](NC(=O)c1cccc(Cl)c1Cl)[C@@H](CO)C(C)(C)O2
active: growth inhibition [4] 99%
inactive: growth inhibition [1] 44% | inhibition [2] 5% | inhibition [3] 4% | outcome [5] | outcome [6] | outcome [7] | outcome [8]

COc1ccccc1Cn1ccnc1SCC(=O)Nc1cc(C(F)(F)F)ccc1Cl
inactive: inhibition [2] 12% | inhibition [3] 1% | outcome [5] | outcome [6] | outcome [7] | outcome [8]
active: growth inhibition [1] 97% | growth inhibition [4] 96%

O=C(/C=C/c1ccc(Cl)cc1)NCCCCCN1CCC(c2c[nH]c3ccccc23)CC1
active: growth inhibition [4] 99%
inactive: growth inhibition [1] 15% | inhibition [2] 42% | inhibition [3] 7% | outcome [5] | outcome [6] | outcome [7] | outcome [8]

Cc1ccc(NC(=O)c2ccc(CN3CCCN(CC4CCCCC4)CC3)cc2)cc1F
inactive: inhibition [3] -2% | outcome [5] | outcome [6] | outcome [7] | outcome [8]
active: growth inhibition [1] 61% | inhibition [2] 51% | growth inhibition [4] 92%

COc1ccc2nc(C)cc(NCc3ccc4ccccc4c3)c2c1
inactive: inhibition [2] 21% | inhibition [3] -1% | outcome [5] | outcome [6] | outcome [7] | outcome [8]
active: growth inhibition [1] 75% | growth inhibition [4] 101%

CN1CCN(CC(=O)Nc2ccc(-c3ccc(-c4nc5ccc(C(F)(F)F)cc5[nH]4)cc3)cc2)CC1
active: growth inhibition [1] 98% | growth inhibition [4] 101%
inactive: inhibition [2] 43% | inhibition [3] -3% | outcome [5] | outcome [6] | outcome [7] | outcome [8]

COc1ccc(CN2CCCC(OC(c3ccc(F)cc3)c3ccc(F)cc3)C2)c(O)c1 (stereo not given)
inactive: inhibition [2] 16% | inhibition [3] 0% | outcome [5] | outcome [6] | outcome [7] | outcome [8]
active: growth inhibition [1] 99% | growth inhibition [4] 100%

CC(=O)c1ccc(NC(=O)NNC(=O)c2ccc(CCN3CCC(c4nc(COCC(F)(F)F)c(-c5ccc(F)cc5)o4)CC3)cc2)cc1
inactive: growth inhibition [1] 27% | inhibition [2] 17% | inhibition [3] -10% | outcome [5] | outcome [6] | outcome [7] | outcome [8]
active: growth inhibition [4] 96%

O=C(/C=C/c1ccc(Cl)c(Cl)c1)NCCCCCCN1CCN(C(=O)Nc2ccc(C(F)(F)F)cc2)CC1
inactive: growth inhibition [1] 44% | inhibition [2] 42% | inhibition [3] -1% | outcome [5] | outcome [6] | outcome [7] | outcome [8]
active: growth inhibition [4] 100%

COc1ccc(-c2nc(NC(=O)CS(=O)(=O)c3ccccc3)sc2C)cc1
active: growth inhibition [1] 82% | growth inhibition [4] 99%
inactive: inhibition [2] 7% | inhibition [3] -9% | outcome [5] | outcome [6] | outcome [7] | outcome [8]

O=c1cc(NCCC(CNCc2ccc(Br)o2)NCc2cc(Br)cc(Br)c2)[nH]c2ccccc12 (stereo not given)
active: growth inhibition [1] 90% | growth inhibition [4] 98%
inactive: inhibition [2] 2% | inhibition [3] 6% | outcome [5] | outcome [6] | outcome [7] | outcome [8]

Cc1cc(NN=Cc2ccccc2Cl)c2cc(C(F)(F)F)ccc2n1
active: growth inhibition [1] 75% | growth inhibition [4] 100%
inactive: inhibition [2] -4% | inhibition [3] -4% | outcome [5] | outcome [6] | outcome [7] | outcome [8]

O=C(Nc1cc(Cl)cc(Cl)c1)N[C@H]1CCN(CCCCCNC(=O)[C@@H]2C[C@H]2c2ccc(Cl)c(Cl)c2)C1
active: growth inhibition [4] 99%
inactive: growth inhibition [1] -3% | inhibition [2] 49% | inhibition [3] 3% | outcome [5] | outcome [6] | outcome [7] | outcome [8]

CC1CCCN1Cc1ccc(-c2ccc3c(=O)cc(CCc4cccc(F)c4F)n(CC(=O)N(C)Cc4ccc(-c5ccc(C(F)(F)F)cc5)cc4)c3n2)cc1 (stereo not given)
inactive: inhibition [2] 0% | inhibition [3] 3% | outcome [5] | outcome [6] | outcome [7] | outcome [8]
active: growth inhibition [1] 91% | growth inhibition [4] 102%

CN(C)Cc1cccc(CNC(=O)c2sccc2OCc2ccc(Cl)cc2)c1
active: growth inhibition [1] 88% | growth inhibition [4] 90%
inactive: inhibition [2] 7% | inhibition [3] -6% | outcome [5] | outcome [6] | outcome [7] | outcome [8]

CN(C)C(=O)n1cnc(S(=O)(=O)N(C)c2ccc(Cl)cc2)n1
active: growth inhibition [1] 80% | growth inhibition [4] 88%
inactive: inhibition [2] 7% | inhibition [3] 3% | outcome [5] | outcome [6] | outcome [7] | outcome [8]

c1ccc2[nH]c(-c3ccc(-c4ccc(CNC5CC5)cc4)s3)nc2c1
active: growth inhibition [4] 91%
inactive: growth inhibition [1] 19% | inhibition [2] 25% | inhibition [3] -7% | outcome [5] | outcome [6] | outcome [7] | outcome [8]

O=C(CCCCCNC(=O)c1ccc(O)c(-c2ccc(Cl)c(Cl)c2)c1)NC1CCCCCC1
active: growth inhibition [4] 92%
inactive: growth inhibition [1] 3% | inhibition [2] -4% | inhibition [3] 2% | outcome [5] | outcome [6] | outcome [7] | outcome [8]

Cc1cc(NC(c2ccc(Cl)cc2)c2ccc3cccnc3c2O)no1 (stereo not given)
inactive: growth inhibition [1] 26% | inhibition [3] 5% | outcome [5] | outcome [6] | outcome [7] | outcome [8]
active: inhibition [2] 50% | growth inhibition [4] 88%

CCCc1cccc(OC)c1OCCCON1C(N)=NC(N)=NC1(C)C
active: growth inhibition [1] 97% | inhibition [2] 65% | growth inhibition [4] 94%
inactive: inhibition [3] 5% | outcome [5] | outcome [6] | outcome [7] | outcome [8]

Cc1cccc2[nH]c(-c3ccc(-c4ccc(CN5CCN(CCN6CCOCC6)CC5)cc4)cc3)nc12
inactive: inhibition [2] 49% | inhibition [3] -1% | outcome [5] | outcome [6] | outcome [7] | outcome [8]
active: growth inhibition [1] 74% | growth inhibition [4] 98%

COc1ccc(-c2ccc(NC(=O)c3ccc(C#N)cc3)cc2)cc1CN(C)CCN(C)C
inactive: inhibition [2] 28% | inhibition [3] 2% | outcome [5] | outcome [6] | outcome [7] | outcome [8]
active: growth inhibition [1] 58% | growth inhibition [4] 96%

N#Cc1ccc(N2CCN(Cc3cccc(-c4ccc(-c5nc6ccc(C(F)(F)F)cc6[nH]5)s4)c3)CC2)nc1
active: growth inhibition [1] 52% | growth inhibition [4] 96%
inactive: inhibition [2] 31% | inhibition [3] -4% | outcome [5] | outcome [6] | outcome [7] | outcome [8]

O=C(Nc1cccc(-c2nc3ccccc3[nH]2)c1)c1cccc(NC(=O)c2ccco2)c1
active: growth inhibition [4] 91%
inactive: growth inhibition [1] 45% | inhibition [2] 9% | inhibition [3] 0% | outcome [5] | outcome [6] | outcome [7] | outcome [8]

O=C(Nc1cccc(-c2ccc(-c3nc4ccc(C(F)(F)F)cc4[nH]3)s2)c1)c1ccncc1
inactive: growth inhibition [1] 46% | inhibition [3] -13% | outcome [5] | outcome [6] | outcome [7] | outcome [8]
active: inhibition [2] 79% | growth inhibition [4] 99%

O=C(Nc1nccs1)c1cn(-c2ccccc2)nc1-c1ccc(Cl)s1
inactive: growth inhibition [1] 18% | inhibition [2] 9% | inhibition [3] 0% | outcome [5] | outcome [6] | outcome [7] | outcome [8]
active: growth inhibition [4] 96%

CCCCNC(=O)[C@H](CC1CCCCC1)NC(=O)c1ccc(O)c(-c2ccc(Cl)c(Cl)c2)c1
inactive: inhibition [2] -9% | inhibition [3] -1% | outcome [5] | outcome [6] | outcome [7] | outcome [8]
active: growth inhibition [1] 99% | growth inhibition [4] 98%
